Test results reported in PubChem BioAssay (EPA / NIEHS).
“And” between values parts separate entries of the source, which are not always exact repeats. Identical values can stand only once. Records with an inconclusive call do not appear. The source made the active and inactive calls. How the source made its calls, unless noted: active means hit-call score of the fitted dose curve at least 0.9, where 1 is the maximum; inactive means score below 0.9.

What was measured:
[1] = biological target: Paired box protein Pax-6 (Homo sapiens) (UniProt P26367); assay: ATG_Pax6_CIS: Attagene CIS-FACTORIAL HepG2 Assay for human Paired Box 6 (PAX6) (AID 2282956); conditions: HepG2 CIS-FACTORIAL PAX6 reporter transcription, RNA readout; actives raise or lower the signal
Method in brief: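 Values derive from bidirectional curve fitting of reporter mRNA signal relative to DMSO. HepG2 cells bearing transfected cis-regulated MRTUs were exposed for 24 h; transcripts were read by RT-PCR and capillary electrophoresis.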

[2] = ATG_PXRE_CIS: Attagene CIS-FACTORIAL HepG2 Assay for human Pregnane X Receptor Element (PXRE) (AID 2282957); conditions: HepG2 Attagene CIS-FACTORIAL PXRE reporter, mRNA; actives raise or lower the signal
Method in brief: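 Endogenous transcription factor activity in HepG2 was gauged through induction of reporter mRNA driven by a cis-regulating promoter element, sampled 24 h post-treatment. Activity was fitted in both directions against DMSO negative control.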

[3] = ATG_RORE_CIS: Attagene CIS-FACTORIAL HepG2 Assay for human RAR-related Orphan Receptor Element (RORE) (AID 2282959); conditions: HepG2 Attagene cis-factorial RORE reporter, mRNA; actives raise or lower the signal
Method in brief: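 Transfect HepG2 with MRTUs; treat 24 h; extract RNA; RT with oligo(dT); PCR with reporter-specific primers; 6-FAM primer extension; HpaI digest 2 h at 37 C; capillary electrophoresis. Fit vs DMSO, bidirectional.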

[4] = ATG_Sox_CIS: Attagene CIS-FACTORIAL HepG2 Assay for human SRY-box transcription factor (SOX) (AID 2282960); conditions: HepG2 Attagene cis-factorial SOX reporter, mRNA; actives raise or lower the signal
Method in brief: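 Fluorescence-labelled cDNA fragments from reporter transcripts, sized by CE, give the signal. Cells: HepG2, transiently transfected with cis-regulated reporter units. Exposure 24 h; DMSO negative control; bidirectional curve fitting.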

[5] = biological target: Transcription factor Sp1 (Homo sapiens) (UniProt P08047); assay: ATG_Sp1_CIS: Attagene CIS-FACTORIAL HepG2 Assay for human Specificity Protein 1 (Sp1) (AID 2282961); conditions: HepG2 Sp1 cis-reporter transcription, actives raise or lower the signal
Method in brief: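 Chemicals are dosed onto HepG2 cells transfected with multiple cis-promoter reporter constructs, and after 24 h reporter RNA is reverse-transcribed, PCR-amplified and resolved by capillary electrophoresis for fluorescence quantitation; activity is scored up or down against DMSO.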

[6] = biological target: Signal transducer and activator of transcription 3 (Homo sapiens) (UniProt P40763); assay: ATG_STAT3_CIS: Attagene CIS-FACTORIAL HepG2 Assay for human Signal Transducer and Activator of Transcription 3 (STAT3) (AID 2282963); conditions: HepG2, Attagene cis-factorial STAT3 reporter transcription; actives raise or lower the signal
Method in brief: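 Uses human liver HepG2 transiently carrying cis-regulated reporter transcription units. Following 24 h dosing, reporter mRNA induction was detected by RT-PCR and capillary electrophoresis, analysed bidirectionally versus DMSO.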

[7] = ATG_TA_CIS: Attagene CIS-FACTORIAL HepG2 Assay for human TA Basal Promoter (AID 2282964); conditions: HepG2 Attagene CIS-factorial TA basal promoter reporter; actives raise or lower the signal
Method in brief: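 Read-out: fluorescent reporter-transcript fragments resolved by capillary electrophoresis after RT-PCR and HpaI digestion. Source: HepG2 cells carrying transiently transfected multi-reporter cis constructs, treated 24 h. Endpoint fitted bidirectionally relative to DMSO.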

[8] = ATG_TAL_CIS: Attagene CIS-FACTORIAL HepG2 Assay for human TAL Basal Promoter (AID 2282966); conditions: HepG2 Attagene cis-factorial TAL promoter reporter; actives raise or lower the signal;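 further: background control endpoint measuring basal TAL promoter reporter mRNA not a specific factor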
Method in brief: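 Endogenous transcription-factor activity is sensed in HepG2 cells through transfected cis-promoter reporter constructs. After 24 h dosing, reporter transcripts are quantified by RT-PCR and capillary electrophoresis. Gain or loss of signal is fitted relative to DMSO.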

[9] = ATG_TGFb_CIS: Attagene CIS-FACTORIAL HepG2 Assay for human Transforming Growth Factor (TGF) (AID 2282967); conditions: HepG2 Attagene CIS TGFb reporter, mRNA transcription; actives raise or lower the signal
Method in brief: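 Transient MRTU transfection of HepG2 (FuGene 6). Dose 24 h. TriZol RNA, oligo(dT) RT, PCR, 6-FAM primer extension, HpaI cut, CE. Bidirectional fit, DMSO = baseline.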

[10] = ATG_VDRE_CIS: Attagene CIS-FACTORIAL HepG2 Assay for human Vitamin D Receptor Element (VDRE) (AID 2282968); conditions: HepG2 VDRE cis-reporter transcription, actives raise or lower the signal
Method in brief: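 Transfected HepG2 reporter cells, chemical treatment 24 h. RNA isolated, cDNA amplified with reporter-specific primers, products analysed by capillary electrophoresis. Endpoint fitted in both directions versus DMSO.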

[11] = biological target: Steroid hormone receptor ERR1 (Homo sapiens) (UniProt P11474); assay: ATG_ERRa_TRANS: Attagene TRANS-FACTORIAL HepG2 Assay for human Estrogen-Related Receptor alpha (ERRa) (AID 2282971; active means hit-call score of the fitted dose curve at least 0.9, where 1 is the maximum); conditions: HepG2 Attagene TRANS reporter, ERRa transactivation
Method in brief: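 HepG2 cells were transiently transfected with multiple GAL4-UAS reporter units, then dosed with compound for 24 h. Total RNA was reverse-transcribed, reporter cDNA PCR-amplified and fluorescently labelled, and fragments resolved by capillary electrophoresis; induction was compared with DMSO.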

[12] = biological target: X-box-binding protein 1 (Homo sapiens) (UniProt P17861); assay: ATG_Xbp1_CIS: Attagene CIS-FACTORIAL HepG2 Assay for human X-box Binding Protein 1 (XBP1) (AID 2282972); conditions: HepG2 XBP1 cis-element reporter, Attagene multiplex; actives raise or lower the signal
Method in brief: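 Human hepatoma HepG2, cis-element reporter system, 24 h treatment; mRNA quantified by RT-PCR/CE fluorescence; fit relative to DMSO.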

[13] = biological target: Androgen receptor (Homo sapiens) (UniProt P10275); assay: ATG_AR_TRANS: Attagene TRANS-FACTORIAL HepG2 Assay for human Androgen Receptor (AR) (AID 2282973; active means hit-call score of the fitted dose curve at least 0.9, where 1 is the maximum); conditions: HepG2 Attagene TRANS-FACTORIAL AR reporter transcription
Method in brief: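 Transfected HepG2, 24 h treatment, chimeric NR-Gal4 driving GAL4-UAS reporters. mRNA induction by RT-PCR/capillary electrophoresis fluorescence; DMSO as negative control and baseline.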

[14] = ATG_M_19_TRANS: Attagene TRANS-FACTORIAL HepG2 Assay for M19 Transcription Factor (Internal Marker) (AID 2282974; active means hit-call score of the fitted dose curve at least 0.9, where 1 is the maximum); conditions: HepG2 Attagene TRANS-FACTORIAL M19 internal marker reporter
Method in brief: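 Multiplexed TRANS format: HepG2 liver cells bearing transient GAL4-UAS reporter units, chemical treatment 24 h, reporter transcripts quantified by RT-PCR plus capillary electrophoresis. DMSO defines baseline.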

[15] = ATG_PPRE_CIS: Attagene CIS-FACTORIAL HepG2 Assay for human Peroxisome Proliferator-activated Response Element (PPRE) (AID 2282958); conditions: HepG2 PPRE cis-element reporter, Attagene transcription factor profiling; actives raise or lower the signal
Method in brief: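 DMSO served as negative control and baseline for bidirectional curve fitting. Signal came from PPRE-regulated reporter mRNA in HepG2 cells, measured 24 h post-dosing by RT-PCR, 6-FAM primer extension and capillary electrophoresis.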

[16] = ATG_TCF_b_cat_CIS: Attagene CIS-FACTORIAL HepG2 Assay for human T-Cell-Factor with beta-catenin (TCF/b-cat) (AID 2282965); conditions: HepG2 TCF/beta-catenin cis-reporter transcription, actives raise or lower the signal
Method in brief: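 In this cis-format system, transfected HepG2 cells report endogenous transcription factor activity. Readout after 24 h exposure is reporter transcript abundance from RT-PCR and capillary electrophoresis, analysed for gain or loss of signal versus DMSO.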

[17] = biological target: Nuclear receptor subfamily 1 group I member 3 (Homo sapiens) (UniProt Q14994); assay: ATG_CAR_TRANS: Attagene TRANS-FACTORIAL HepG2 Assay for human Constitutive Androstane Receptor (CAR) (AID 2282969; active means hit-call score of the fitted dose curve at least 0.9, where 1 is the maximum;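 further: activators raise reporter mRNA above DMSO so AC50 marks induction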); conditions: HepG2 Attagene TRANS-FACTORIAL CAR reporter
Method in brief: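 Steps: transient transfection of HepG2 with multiple GAL4-UAS reporter units; 24 h compound incubation; RNA isolation, RT-PCR, 6-FAM primer extension, HpaI digest; capillary electrophoresis. Gain-of-signal relative to DMSO negative control.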

[18] = ATG_SREBP_CIS: Attagene CIS-FACTORIAL HepG2 Assay for human Sterol Regulatory Element Binding (SREBP) (AID 2282962); conditions: HepG2 Attagene cis-factorial SREBP reporter, mRNA; actives raise or lower the signal
Method in brief: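 Values derive from bidirectional curve fitting with DMSO as baseline. The underlying measurement is reporter mRNA from cis-element-regulated units in transiently transfected HepG2, quantified by RT-PCR and capillary electrophoresis after 24 h exposure.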

[19] = biological target: Estrogen receptor (Homo sapiens) (UniProt P03372); assay: ATG_ERa_TRANS: Attagene TRANS-FACTORIAL HepG2 Assay for human Estrogen Receptor alpha (ERa) (AID 2282970; active means hit-call score of the fitted dose curve at least 0.9, where 1 is the maximum); conditions: HepG2 Attagene TRANS ERa GAL4 reporter, mRNA
Method in brief: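 Transfected HepG2 cells carrying GAL4-UAS-driven reporter units were dosed for 24 hours. Total RNA was reverse-transcribed, reporter sequences PCR-amplified, FAM-labelled, HpaI-digested and resolved by capillary electrophoresis. Increases over DMSO control defined activity.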

Measured: AC50

Sequence of X-box-binding protein 1 (Homo sapiens) (P17861 whole entry, looked up): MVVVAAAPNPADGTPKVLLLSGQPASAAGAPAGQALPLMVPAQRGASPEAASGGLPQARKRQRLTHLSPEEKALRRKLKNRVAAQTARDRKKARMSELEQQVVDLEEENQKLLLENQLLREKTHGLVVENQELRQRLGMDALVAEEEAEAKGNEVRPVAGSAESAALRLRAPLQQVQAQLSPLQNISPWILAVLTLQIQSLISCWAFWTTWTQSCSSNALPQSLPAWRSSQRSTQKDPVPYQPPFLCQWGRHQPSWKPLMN
Sequence of Transcription factor Sp1 (Homo sapiens) (P08047 whole entry, looked up): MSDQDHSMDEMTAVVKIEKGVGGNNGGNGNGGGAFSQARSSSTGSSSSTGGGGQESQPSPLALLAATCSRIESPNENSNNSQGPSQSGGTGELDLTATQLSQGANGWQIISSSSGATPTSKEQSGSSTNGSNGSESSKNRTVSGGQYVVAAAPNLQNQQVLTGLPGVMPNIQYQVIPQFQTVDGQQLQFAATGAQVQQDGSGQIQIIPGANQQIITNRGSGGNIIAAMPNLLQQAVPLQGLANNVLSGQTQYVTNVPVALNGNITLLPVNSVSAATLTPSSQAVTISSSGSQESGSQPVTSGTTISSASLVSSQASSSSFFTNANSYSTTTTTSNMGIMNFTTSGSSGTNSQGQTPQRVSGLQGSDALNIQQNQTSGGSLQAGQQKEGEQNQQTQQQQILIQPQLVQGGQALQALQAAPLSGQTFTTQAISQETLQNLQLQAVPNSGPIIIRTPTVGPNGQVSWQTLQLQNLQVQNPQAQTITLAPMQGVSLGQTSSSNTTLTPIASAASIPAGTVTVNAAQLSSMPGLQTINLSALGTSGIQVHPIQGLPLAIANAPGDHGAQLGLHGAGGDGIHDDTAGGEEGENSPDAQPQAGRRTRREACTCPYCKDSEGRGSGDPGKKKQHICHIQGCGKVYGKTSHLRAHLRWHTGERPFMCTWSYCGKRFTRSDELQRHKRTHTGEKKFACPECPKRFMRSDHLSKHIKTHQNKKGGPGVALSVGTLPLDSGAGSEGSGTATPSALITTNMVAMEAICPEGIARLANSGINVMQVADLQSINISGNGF
Sequence of Signal transducer and activator of transcription 3 (Homo sapiens) (P40763 whole entry, looked up): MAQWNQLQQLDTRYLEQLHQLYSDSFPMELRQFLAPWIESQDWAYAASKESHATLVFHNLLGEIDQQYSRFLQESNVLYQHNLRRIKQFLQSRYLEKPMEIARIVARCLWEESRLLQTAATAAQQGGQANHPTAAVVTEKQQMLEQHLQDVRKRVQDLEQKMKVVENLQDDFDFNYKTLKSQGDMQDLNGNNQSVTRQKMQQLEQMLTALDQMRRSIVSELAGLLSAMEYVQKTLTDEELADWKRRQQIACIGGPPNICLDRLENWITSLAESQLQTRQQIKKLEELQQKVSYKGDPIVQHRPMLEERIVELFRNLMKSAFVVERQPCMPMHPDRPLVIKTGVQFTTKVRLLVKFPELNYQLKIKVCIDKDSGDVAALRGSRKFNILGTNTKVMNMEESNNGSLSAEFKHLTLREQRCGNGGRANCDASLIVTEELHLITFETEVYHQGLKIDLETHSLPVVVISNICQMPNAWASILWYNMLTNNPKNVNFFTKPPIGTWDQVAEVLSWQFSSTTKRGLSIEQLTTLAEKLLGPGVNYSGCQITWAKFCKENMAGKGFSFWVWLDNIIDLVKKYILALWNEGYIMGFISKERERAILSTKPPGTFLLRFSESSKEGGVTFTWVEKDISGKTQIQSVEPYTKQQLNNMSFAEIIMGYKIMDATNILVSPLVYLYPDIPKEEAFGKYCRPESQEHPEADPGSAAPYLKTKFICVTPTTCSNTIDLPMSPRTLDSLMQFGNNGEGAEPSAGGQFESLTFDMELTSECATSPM
Sequence of Nuclear receptor subfamily 1 group I member 3 (Homo sapiens) (Q14994 whole entry, looked up, the tested form may be a part): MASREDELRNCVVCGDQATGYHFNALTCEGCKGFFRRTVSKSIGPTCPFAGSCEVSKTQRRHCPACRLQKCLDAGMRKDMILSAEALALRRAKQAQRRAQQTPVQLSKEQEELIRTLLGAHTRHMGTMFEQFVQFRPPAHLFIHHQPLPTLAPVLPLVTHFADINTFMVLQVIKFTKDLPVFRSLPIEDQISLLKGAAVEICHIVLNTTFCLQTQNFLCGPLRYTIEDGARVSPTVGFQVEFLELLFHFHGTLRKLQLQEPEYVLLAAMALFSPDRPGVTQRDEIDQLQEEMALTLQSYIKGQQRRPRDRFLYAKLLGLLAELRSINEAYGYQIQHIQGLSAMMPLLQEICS
Sequence of Paired box protein Pax-6 (Homo sapiens) (P26367 whole entry, looked up): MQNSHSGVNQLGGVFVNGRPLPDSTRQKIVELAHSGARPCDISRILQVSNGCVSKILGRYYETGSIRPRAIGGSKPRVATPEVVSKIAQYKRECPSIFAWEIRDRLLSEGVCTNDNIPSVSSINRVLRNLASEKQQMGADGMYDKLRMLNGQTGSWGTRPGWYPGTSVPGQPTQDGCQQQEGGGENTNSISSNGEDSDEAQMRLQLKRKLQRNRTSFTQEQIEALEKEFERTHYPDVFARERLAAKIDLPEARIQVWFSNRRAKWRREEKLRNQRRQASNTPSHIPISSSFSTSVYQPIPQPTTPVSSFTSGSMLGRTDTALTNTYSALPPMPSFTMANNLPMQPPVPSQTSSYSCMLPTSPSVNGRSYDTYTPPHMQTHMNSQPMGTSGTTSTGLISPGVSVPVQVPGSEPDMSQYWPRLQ
Sequence of Steroid hormone receptor ERR1 (Homo sapiens) (P11474 whole entry, looked up, the tested form may be a part): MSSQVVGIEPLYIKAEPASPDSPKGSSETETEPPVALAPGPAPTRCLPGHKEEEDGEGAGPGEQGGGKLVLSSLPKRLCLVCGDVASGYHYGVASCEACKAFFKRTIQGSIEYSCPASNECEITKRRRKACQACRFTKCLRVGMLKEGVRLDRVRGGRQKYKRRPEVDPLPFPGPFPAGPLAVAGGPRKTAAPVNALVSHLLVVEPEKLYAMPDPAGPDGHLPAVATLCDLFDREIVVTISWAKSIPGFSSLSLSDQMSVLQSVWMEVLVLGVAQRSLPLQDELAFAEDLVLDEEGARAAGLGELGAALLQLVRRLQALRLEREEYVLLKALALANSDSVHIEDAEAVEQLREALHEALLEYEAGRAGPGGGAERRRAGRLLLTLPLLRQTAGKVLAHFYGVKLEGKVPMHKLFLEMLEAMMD
Sequence of Estrogen receptor (Homo sapiens) (P03372 whole entry, looked up, the tested form may be a part): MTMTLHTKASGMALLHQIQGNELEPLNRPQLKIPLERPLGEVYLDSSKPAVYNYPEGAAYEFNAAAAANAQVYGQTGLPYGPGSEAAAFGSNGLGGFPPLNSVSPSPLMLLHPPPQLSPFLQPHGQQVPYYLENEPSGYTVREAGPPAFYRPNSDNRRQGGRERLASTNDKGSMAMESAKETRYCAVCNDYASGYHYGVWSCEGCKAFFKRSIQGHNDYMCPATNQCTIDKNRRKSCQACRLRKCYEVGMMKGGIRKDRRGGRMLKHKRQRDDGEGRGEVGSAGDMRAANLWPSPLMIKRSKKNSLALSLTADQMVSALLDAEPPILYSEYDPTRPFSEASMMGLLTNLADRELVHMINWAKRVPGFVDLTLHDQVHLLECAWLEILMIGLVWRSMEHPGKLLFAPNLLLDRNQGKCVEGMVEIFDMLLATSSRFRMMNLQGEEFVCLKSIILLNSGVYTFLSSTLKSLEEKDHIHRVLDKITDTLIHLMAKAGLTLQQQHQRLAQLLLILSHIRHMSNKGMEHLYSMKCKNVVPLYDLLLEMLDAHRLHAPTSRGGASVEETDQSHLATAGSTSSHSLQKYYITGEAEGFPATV
Sequence of Androgen receptor (Homo sapiens) (P10275 whole entry, looked up, the tested form may be a part): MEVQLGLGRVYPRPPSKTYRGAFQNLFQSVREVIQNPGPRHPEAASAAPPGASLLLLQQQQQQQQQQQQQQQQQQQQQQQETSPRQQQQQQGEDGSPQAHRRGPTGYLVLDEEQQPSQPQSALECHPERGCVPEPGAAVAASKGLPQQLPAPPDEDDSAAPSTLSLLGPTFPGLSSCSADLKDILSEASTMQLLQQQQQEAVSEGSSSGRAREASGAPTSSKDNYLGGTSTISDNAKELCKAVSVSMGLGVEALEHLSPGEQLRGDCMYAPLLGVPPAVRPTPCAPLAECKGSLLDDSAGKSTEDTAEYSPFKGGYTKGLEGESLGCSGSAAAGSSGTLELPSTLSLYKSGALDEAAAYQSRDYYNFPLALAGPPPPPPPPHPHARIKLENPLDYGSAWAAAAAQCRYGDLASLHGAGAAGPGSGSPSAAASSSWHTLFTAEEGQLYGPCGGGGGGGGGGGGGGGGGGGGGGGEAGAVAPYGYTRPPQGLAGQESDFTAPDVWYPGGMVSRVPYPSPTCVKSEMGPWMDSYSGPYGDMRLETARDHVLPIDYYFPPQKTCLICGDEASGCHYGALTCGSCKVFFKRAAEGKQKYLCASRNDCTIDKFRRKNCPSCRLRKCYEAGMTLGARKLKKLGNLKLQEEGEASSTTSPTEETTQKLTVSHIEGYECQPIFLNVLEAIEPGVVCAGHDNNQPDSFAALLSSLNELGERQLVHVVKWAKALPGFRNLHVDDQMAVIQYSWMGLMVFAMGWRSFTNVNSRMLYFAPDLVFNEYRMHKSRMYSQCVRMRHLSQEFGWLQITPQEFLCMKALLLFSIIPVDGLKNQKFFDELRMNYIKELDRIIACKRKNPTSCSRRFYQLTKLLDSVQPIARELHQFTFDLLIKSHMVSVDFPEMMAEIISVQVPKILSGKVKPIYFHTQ

O=c1ccc(=O)[nH][nH]1
inactive: [1] | [3] | [4] | [5] | [6] | [7] | [8] | [9] | [10] | [11] | [12] | [13] | [14]
active: [2] 26.7 µM

CCCOCC(=Nc1ccc(Cl)cc1C(F)(F)F)n1ccnc1
active: [2] 3.63 µM | [15] 2.67 µM
inactive: [1] | [4] | [5] | [6] | [7] | [16] | [8] | [9] | [10] | [12] | [14]

CC(C)[C@H](C(=O)O[C@H](C#N)c1cccc(Oc2ccccc2)c1)c1ccc(Cl)cc1
inactive: [1] | [15] | [3] | [4] | [5] | [6] | [7] | [8] | [9] | [17] | [12] | [14]
active: [2] 1.04 µM

CNC(=O)Oc1cccc2c1OC(C)(C)O2
active: [2] 40.2 µM | [15] 50 µM | [5] 50 µM | [10] 50 µM | [12] 33.2 µM
inactive: [1] | [4] | [18] | [6] | [7] | [16] | [8] | [9] | [19]

C=C(C)[C@H]1Cc2c(ccc3c2O[C@@H]2COc4cc(OC)c(OC)cc4[C@@H]2C3=O)O1
inactive: [1] | [2] | [3] | [4] | [6] | [7] | [8] | [9] | [17] | [11]
active: [15] 0.0321 µM | [5] 0.039 µM | [12] 0.0204 µM

CC(C)=CC1C(C(=O)OCN2C(=O)C3=C(CCCC3)C2=O)C1(C)C (configuration not stated)
inactive: [4] | [5] | [6] | [7] | [16] | [8] | [9] | [13] | [14]
active: [1] 74 µM | [2] 13.5 µM | [3] 50 µM | [18] 65.2 µM | [10] 31.7 µM | [12] 50 µM

CCCCOC(=O)[C@@H](C)Oc1ccc(Oc2ccc(C#N)cc2F)cc1
active: [2] 64.7 µM
inactive: [1] | [15] | [3] | [4] | [5] | [6] | [7] | [8] | [9] | [10] | [17] | [19] | [11] | [12] | [14]

S=C1NCCN1
inactive: [1] | [2] | [3] | [4] | [5] | [18] | [6] | [7] | [8] | [9] | [10] | [12]

CN(C)[C@@H]1C(=O)C(C(N)=O)=C(O)[C@@]2(O)C(=O)C3=C(O)c4c(O)cccc4[C@@](C)(O)[C@H]3[C@H](O)[C@@H]12
active: [2] 65 µM and 26.5 µM and 34.9 µM
inactive: [1] | [4] | [5] | [18] | [6] | [7] | [16] | [8] | [9] | [12] | [14]
